# Test results: PubChem BioAssay AID1981 (Southern Research Specialized Biocontainment Screening …, 2009)
# Among all 2,200 compounds or so, about 480 (22%) were called active. How the calls were made is not given here. Not all results are given here. Measured potencies and affinities stand elsewhere.
# Assay: S. Typhimurium GFP fluorescence dose response in modified counterscreen for PhoP regulon inhibitor project (AID 1981)
# Details: 4 h; series mostly up to 150 µM
row,SMILES,outcome
1,COc1ccc2nc(NC(=O)C3CCCN3S(=O)(=O)c3ccc(C)cc3)sc2c1 (stereo unspecified),inactive
2,c1ccc2[nH]c(CSc3nccs3)nc2c1,inactive
3,CC(=O)c1ccc(NC(=S)NC(NC(=O)c2ccco2)C(Cl)(Cl)Cl)cc1 (stereo unspecified),inactive
4,CN(C)c1ccc([C@@H]2[C@@H]([N+](=O)[O-])[C@H]3C=Cc4ccccc4N3[C@H]2C(=O)c2ccc(Cl)cc2)cc1,inactive
5,O=C(O)c1cc(O)c2c(c1)[C@@H]([C@H]1c3cc(C(=O)O)cc(O)c3C(=O)c3c(O[C@@H]4O[C@H](CO)[C@@H](O)[C@H](O)[C@H]4O)cccc31)c1cccc(OC3O[C@H](CO)[C@@H](O)[C@H](O)[C@H]3O)c1C2=O (stereo partly specified),inactive
6,O=C(CCN1C(=O)C2C3C=CC(C3)C2C1=O)N1CCN(c2cccc(Cl)c2)CC1 (stereo unspecified),inactive
7,CCCOc1ccc(C2NC(=S)NC(c3ccccc3)=C2C(=O)Nc2ccc(C)cc2)cc1OC (stereo unspecified),inactive
8,CCOC(=O)c1c(C)[nH]c(C)c1C(=O)COC(=O)/C=C/c1cccc(F)c1,inactive
9,c1ccc2c3c([nH]c2c1)-c1[nH]ncc1CC3,inactive
10,COc1ccc(CCN2CC3=C(C2=O)C(c2ccccc2)NC(=O)N3C)cc1OC (stereo unspecified),inactive
11,CC1CCN(S(=O)(=O)c2cccc(C(=O)N(C)C3CCS(=O)(=O)C3)c2)CC1 (stereo unspecified),inactive
12,COc1ccc(O)c(/C=c2/sc3nc4cc(C)c(C)cc4n3c2=O)c1,inactive
13,CC(=O)Nc1cccc(OCC(=O)Nc2ccc(F)cc2)c1,inactive
14,O=C1CSc2ccccc2N1Cc1ccc(F)cc1,inactive
15,COc1ccccc1N1CCN(C(CNS(=O)(=O)c2ccccc2)c2cccnc2)CC1 (stereo unspecified),inactive
16,CN1CCN(C(c2cccc(C(F)(F)F)c2)c2nnnn2C(C)(C)C)CC1 (stereo unspecified),inactive
17,CC(=O)c1cccc(NC(=O)Nc2cc3sccc3n2C)c1,inactive
18,O=C(CN1C(=O)COc2ccccc21)Nc1ccc(F)cc1,inactive
19,O=C(O)C1CC=CCC1C(=O)NC12CC3CC(CC(C3)C1)C2 (stereo unspecified),inactive
20,CSCCC(NC(=O)c1cccc(C)c1)C(=O)OCC(=O)NC(=O)c1cccn1C (stereo unspecified),inactive
21,CCOC(=O)C1=C(c2ccccc2)N=C2SCC(=O)N2C1c1ccc(O)c(OC)c1 (stereo unspecified),inactive
22,COC(=O)Cn1cc(C(=O)c2ccco2)c2ccccc21,inactive
23,CCCCn1cnc2sc(-c3ccccc3)cc2c1=O,inactive

row,SMILES,outcome
1,Cc1cc2oc(=O)cc(CSc3nc(N)cc(N)n3)c2cc1C,inactive
2,CC1CCN(c2ccc(NC(=S)NC(=O)c3ccc(-c4cccc([N+](=O)[O-])c4)o3)cc2)CC1,inactive
3,COc1ccc(-c2csc(Nc3cccnc3)n2)cc1,inactive
4,Nc1nnc(SCCOc2ccc(Br)cc2)s1,inactive
5,c1ccc(-c2cnn3nnnc3n2)cc1,inactive
6,CC(C)CNC(=S)NC1CCCC1,inactive
7,Cc1cc(/C=N/n2cnnc2)c(C)n1-c1ccc(OCc2ccc(F)cc2)cc1,inactive
8,COc1ccc(/C=C/c2nc3ccccc3n2Cc2ccccc2OC)cc1,inactive
9,COc1cccc(-n2c(N)c(C(=O)Nc3c(C)n(C)n(-c4ccccc4)c3=O)c3nc4ccccc4nc32)c1,inactive
10,COc1cccc(NC(=S)N/N=C2\CC(C)(C)Oc3ccc(O)cc32)c1,inactive
11,CCc1cc2c(NCCC(=O)O)nc(C)nc2s1,inactive
12,CN1c2ccccc2C(O)=C(C(=O)Nc2ccccc2)S1(=O)=O,inactive
13,O=C(Nc1cccc2ccccc12)c1ccc(Cn2cc(Cl)cn2)cc1,inactive
14,Cc1cc(C)n(-c2nc(NCCN(C)C)c3c4c(sc3n2)CCCC4)n1,inactive
15,Cc1ccc(-c2nnn(CC(=O)Nc3ccccc3-c3ccccc3)n2)c(-n2cnnn2)c1,inactive
16,O=c1[nH]c(CN2CCCCC2)nc2ccccc12,inactive
17,Cc1cc(C(C)c2ccccc2)c(O)c(CN2CCOCC2)c1C (stereo unspecified),inactive
18,c1ccc(COc2cccc(CN3CCN(c4ccccn4)CC3)c2)cc1,inactive
19,N#Cc1ccc(COC(=O)c2ccc3c(=O)[nH]c(CN4CCOCC4)nc3c2)cc1,inactive
20,CC1C(C#N)=C(N)OC2=C1C(=O)CCC2 (stereo unspecified),inactive
21,COc1ccc(C2C(C#N)=C(N)OC3=C2C(=O)CCC3)cc1Cn1cc([N+](=O)[O-])cn1 (stereo unspecified),inactive
22,CCN(CC)CCCn1c(=S)[nH]c2cc(OC)c(OC)cc2c1=O,inactive
23,Cn1c(CO)cnc1SCc1ccc([N+](=O)[O-])cc1,inactive

row,SMILES,outcome
1,COc1ccccc1Nc1nc(-c2c(C)[nH]c3ccccc23)cs1,inactive
2,CCc1ccc(OCC(=O)Nc2ccc(-c3cc4ccccc4oc3=O)c(OC)c2)cc1,inactive
3,COc1ccc2oc(=O)cc(C)c2c1,inactive
4,COc1ccc(S(=O)(=O)n2ccc(-c3ccc(OCCN(C)c4ccccn4)cc3)n2)cc1,inactive
5,NNC(=S)Nc1ccc(Cl)cc1,inactive
6,OCCNc1ccc(Cl)cc1,inactive
7,Cc1ccc(S(=O)(=O)NC2c3cccc4cccc(c34)C2Sc2n[nH]c(N)n2)cc1 (stereo unspecified),inactive
8,Brc1ccc(-c2cnc3n2CCCC3)cc1,inactive
9,CCCNC1=C(C)C(=O)C2=C(C1=O)C(COC(N)=O)[C@]1(OC)C3NC3CN21 (stereo partly specified),inactive
10,Cc1ccc(S(=O)(=O)c2c(N)n(NC(=O)c3ccco3)c3nc4ccccc4nc23)cc1,inactive
11,O=C(c1cnsn1)N1CCN(c2ccccc2)CC1,inactive
12,COc1ccc(OC)c(C2C=C(C34CC5CC(CC(C5)C3)C4)NC(=S)N2)c1 (stereo unspecified),inactive
13,O=C(c1[nH]ncc1-c1ccc(Cl)cc1)C1CO1 (stereo unspecified),inactive
14,O=C(CSCc1cccc(CSCC(=O)Nc2ccc3ccccc3c2)n1)Nc1ccc2ccccc2c1,inactive
15,c1ccc(CSc2nnc(-c3ccncc3)o2)cc1,inactive
16,C=CCNc1nnc(Cl)c2ccccc12,inactive
17,S=C(NCc1ccncc1)Nc1ccc(Cl)c(Cl)c1,inactive
18,Cc1cc(-c2csc(NC(=O)c3ccccc3C(F)(F)F)n2)c(C)n1Cc1ccccc1,inactive
19,Cc1ccc2[nH]c3c(NCc4ccco4)ncnc3c2c1,inactive
20,c1ccc(CNc2nc(N3CCN(Cc4ccccc4)CC3)nc3ccccc23)cc1,inactive
21,c1coc(CNc2ncnc3ccccc23)c1,inactive
22,c1ccc(CN2CCN(c3nc(NCc4ccco4)c4ccccc4n3)CC2)cc1,inactive
23,c1ccc(CNc2ncnc3ccccc23)cc1,inactive

row,SMILES,outcome
1,Cc1cccc(C(=O)NC(NCc2ccco2)C(Cl)(Cl)Cl)c1 (stereo unspecified),inactive
2,Oc1ccccc1Nc1nc(NCc2ccco2)c2ccccc2n1,inactive
3,Cc1ccc(-c2nc(NCc3cccnc3)c3ccccc3n2)cc1,inactive
4,O=C(c1ccccc1)N1CCN(c2ccc([N+](=O)[O-])c(NCc3ccco3)c2)CC1,inactive
5,C/C(=N/NC(=O)Cc1cccn1C)c1ccccc1,inactive
6,COc1ccc(NC(=O)CCNS(=O)(=O)c2ccc3c(c2)CCC(=O)N3)cc1,inactive
7,O=C(Nc1nccs1)c1cc(-c2ccco2)nc2ccccc12,inactive
8,Cc1cn([C@H]2C[C@H](N=[N+]=[N-])[C@@H](CO)O2)c(=O)[nH]c1=O,inactive
9,COc1cccc(-c2nnc3sc(-c4ccc(C)cc4)nn23)c1,inactive
10,CN(CC(=O)N1CCN(c2ccccn2)CC1)S(=O)(=O)c1ccc2ccccc2c1,inactive
11,Cn1nnnc1SCC(=O)NC1CCCCC1,inactive
12,Nc1nnc(SCc2ccc(F)cc2Cl)s1,inactive
13,Cn1c(C(O)c2ccc(Br)cc2)nc(Cl)c1Cl (stereo unspecified),inactive
14,CCC1C2CN(C(C)=O)CC=C2C(C#N)=C(N)C1(C#N)C#N (stereo unspecified),inactive
15,Clc1ccc(-n2ncc3c(NCc4cccs4)ncnc32)cc1,inactive
16,CCn1c(Cc2ccccc2)nnc1SCC(=O)Nc1nc(C)c(C)s1,inactive
17,Nc1ccc2oc3ccccc3c2c1,inactive
18,CCOc1cc(C2C(C(=O)OC)=C(C)N=C3SCCC(=O)N32)ccc1OC(C)=O (stereo unspecified),inactive
19,CCCn1c(/N=C/c2ccc3c(c2)OCO3)nc2ccccc21,inactive
20,Cc1ccc(NS(=O)(=O)c2ccccc2)c2c1CC(C)(C)O2,inactive
21,COc1ccc(NC(=O)C(Sc2nnc(-c3ccncc3)n2-c2ccccc2C)c2ccccc2)cc1Cl (stereo unspecified),inactive
22,CC(=O)Cn1cnc2sc(-c3ccccc3)cc2c1=O,inactive
23,C/C(=N\Nc1nc2ccccc2[nH]1)c1ccc(Cl)s1,inactive

row,SMILES,outcome
1,C/C(=N\Nc1nc2ccccc2[nH]1)c1cccs1,inactive
2,O=S(=O)(c1ccc(N2CCCC2c2nc3ccccc3s2)nc1)N1CCOCC1 (stereo unspecified),inactive
3,O=C(/C=C/c1cccs1)N1CCN(Cc2ccc3c(c2)OCO3)CC1,inactive
4,CC(C)(C)NS(=O)(=O)c1ccc(CCC(=O)N2CCOCC2)cc1,inactive
5,Cc1cc(C(=O)CSc2nnnn2C)c(C)n1-c1ccc2c(c1)OCCO2,inactive
6,COC(=O)c1c(C)oc2ccc(NS(=O)(=O)c3cccs3)cc12,inactive
7,Cc1cc(N/N=C/c2cccc(Cl)c2)nc(NCc2ccccc2)n1,inactive
8,C(=N\N1CCN(Cc2ccccc2)CC1)/c1cccnc1,inactive
9,O=C(Nc1cccc(Cl)c1)C1C2CCC3C(CCC21)C3(Cl)Cl (stereo unspecified),inactive
10,O=C1CC(c2ccccc2)n2ncnc2N1 (stereo unspecified),inactive
11,Cc1onc(-c2ccccc2)c1C(=O)NC(=S)NNC(=O)c1ccc(O)cc1O,inactive
12,O=C(NC(NC(=S)Nc1ccc(Cl)cc1)C(Cl)(Cl)Cl)c1ccco1 (stereo unspecified),inactive
13,CCn1c(N)[n+](CC(=O)Nc2ccc(SC(F)F)cc2)c2ccccc21,inactive
14,FC(F)Oc1ccc(NC(=S)NCc2nc3ccccc3[nH]2)cc1,inactive
15,Cc1ccc2[nH]c3c(NCc4ccccc4)ncnc3c2c1,inactive
16,COC(=O)N1CCN(c2ccc(Cl)c(Cl)c2)CC1,inactive
17,Brc1ccc2nc3c(n2c1)CCCC3,inactive
18,Cc1ccccc1Nc1nc(-c2sc(NC(=O)c3cccc(Cl)c3)nc2C)cs1,inactive
19,CC(=O)Nc1ccc(C(=O)Nc2nc(-c3cc(C)n(Cc4ccccc4)c3C)cs2)cc1,inactive
